Experimental data as given in PubChem BioAssay (NCI).
Compounds without any hit were thinned out: in the full panel of roughly 83,000, 20% have a hit.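 Note: values are percent growth. 100 is the growth of untreated cells, values between 100 and 0 indicate rising inhibition; between -100 and 0 indicates cell death.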 Values without a mark were called inactive. The source made the active and inactive calls. Rule for the calls: active = growth percent below 10; inactive = the rest.

System: HL-60(TB) leukemia
Test: NCI-60 one-dose screen, 48 h (100 = growth as untreated, 0 = no growth, -100 = all killed)
Conditions: 10 µM unless noted

Compound	growth
CC(=O)CC(=O)OC/C=C(/C)CCC=C(C)C	124%
COc1cc(C)c(C2C(C#N)=C(N)Oc3n[nH]c(-c4cccs4)c32)cc1C(C)C (stereo not given)	66.2%
S=c1ssnc1-c1ccccn1	-43.5% (active)
Fc1cc2c(cc1Cl)N(c1ncnc3ccc(-c4ccc5n[nH]nc5c4)cc13)CC2	69.3%
COC(=O)C(CSC(c1ccccc1)(c1ccccc1)c1ccccc1)NC(=O)C(CC(N)=O)NC(=O)OCc1ccccc1 (stereo not given)	-7.75% (active)
O=C(/C=C/c1cc2ccccc2[nH]c1=O)/C=C/c1cc2ccccc2[nH]c1=O	24.7%
COC(=O)c1c2c(c(C)[n+]([O-])c1C)C(=O)C=C(NCc1ccc(F)cc1)C2=O	-29.4% (active)
Cn1cnc2c(F)c(Nc3ccc(Br)cc3F)c(C(=O)NOCCO)cc21	16.6%
C=C1C(=O)O[C@H]2[C@H]1CC/C(C(=O)NCCOCCOCC(=O)Nc1ccc(OC)c(C(N)=O)c1O)=C\CC[C@@]1(C)O[C@@H]21	81.3%
O=C(CSc1nccc(Nc2ccc(S(=O)(=O)Nc3ccccn3)cc2)n1)c1ccc(Cl)cc1	95.3%
CC(C)(C)c1cnc(CSc2cnc(NC(=O)C3CCNCC3)s2)o1	-40.4% (active)
Clc1ccc2c(c1)N(c1ncnc3ccc(-c4cnc5[nH]ncc5c4)cc13)CC2	34.5%
COC(=O)c1ccccc1Br	76.5%
Cc1ccc(/C=N/NC(N)=S)s1	101%
O=c1scc(-c2ccc(C(F)(F)F)cc2)s1	92.7%
